Results taken from PubChem BioAssay (NCATS).
Results filed as inconclusive are left out. Entries that show only a call come without a potency. Unmarked numbers belong to inactive results. Activity calls are given as the source filed them. Calls follow the shape of the dose curve; as a rule, active = well fitted curve in the direction sought with a large enough effect; inconclusive = small, poorly fitted or top-dose-only effect, or another doubt; inactive = no such curve, though single readings can be large; an effect the other way counts as inactive or inconclusive.

Experiments:
[1] = biological target: Rap guanine nucleotide exchange factor 3 (Homo sapiens) (UniProt O95398); test: Confirmatory qHTS for antagonist of cAMP-regulated guanine nucleotide exchange factor 3 (EPAC1) (AID 1645880); also: nearly all actives have a fitted effect of over 55% in size; also: potency is read from the fitted curve at half-maximal effect
Sequence of Rap guanine nucleotide exchange factor 3 (Homo sapiens) (O95398 whole entry, looked up): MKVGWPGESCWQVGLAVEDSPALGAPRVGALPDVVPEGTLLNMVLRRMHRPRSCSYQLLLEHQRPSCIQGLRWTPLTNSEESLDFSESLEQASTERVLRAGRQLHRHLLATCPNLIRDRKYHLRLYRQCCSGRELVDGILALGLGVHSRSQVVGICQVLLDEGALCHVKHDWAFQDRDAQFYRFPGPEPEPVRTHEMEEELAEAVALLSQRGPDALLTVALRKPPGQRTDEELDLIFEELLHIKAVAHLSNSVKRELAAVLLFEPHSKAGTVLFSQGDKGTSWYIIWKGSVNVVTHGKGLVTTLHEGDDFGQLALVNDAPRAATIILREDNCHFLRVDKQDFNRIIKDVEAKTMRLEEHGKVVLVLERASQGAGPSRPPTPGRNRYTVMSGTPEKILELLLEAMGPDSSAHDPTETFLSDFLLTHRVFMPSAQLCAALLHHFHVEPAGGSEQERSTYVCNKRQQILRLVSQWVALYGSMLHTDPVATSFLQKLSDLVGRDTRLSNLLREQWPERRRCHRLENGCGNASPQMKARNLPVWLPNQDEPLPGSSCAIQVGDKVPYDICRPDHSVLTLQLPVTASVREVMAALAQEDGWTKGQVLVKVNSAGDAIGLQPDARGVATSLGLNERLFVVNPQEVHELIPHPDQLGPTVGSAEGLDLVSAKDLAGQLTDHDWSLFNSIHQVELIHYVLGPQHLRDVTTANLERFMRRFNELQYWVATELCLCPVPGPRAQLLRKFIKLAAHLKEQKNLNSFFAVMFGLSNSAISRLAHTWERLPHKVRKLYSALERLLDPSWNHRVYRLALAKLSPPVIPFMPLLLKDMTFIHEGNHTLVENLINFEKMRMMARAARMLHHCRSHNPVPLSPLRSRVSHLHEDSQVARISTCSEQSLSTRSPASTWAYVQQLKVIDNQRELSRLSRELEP
Method in brief: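 Released BODIPY-GDP fluoresces less than Rap1-bound BODIPY-GDP; the signal is followed at 480/540 nm at 5-min intervals over 30 min, after 5 min at room temperature. Reactions contain 100 nM EPAC1, 250 nM RAP1B-BODIPY-GDP and 50 uM GDP; results are normalized to ATA and DMSO.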

[2] = biological target: Rap guanine nucleotide exchange factor 3 (Homo sapiens) (UniProt O95398); test: Confirmatory qHTS for agonist of cAMP-regulated guanine nucleotide exchange factor 3 (EPAC1) (AID 1645881);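 also: EPAC1 catalysed release of BODIPY-GDP from Rap1B seen as fluorescence loss; nearly all actives have a fitted effect of over 75% in size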
[3] = biological target: Rap guanine nucleotide exchange factor 4 (Homo sapiens) (UniProt Q8WZA2); test: Confirmatory qHTS for agonist of cAMP-regulated guanine nucleotide exchange factor 4 (EPAC2) (AID 1645884);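 also: nucleotide exchange releases bodipy-GDP from Rap1 and this lowers its fluorescence; nearly all actives have a fitted effect of over 65% in size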
Sequence of Rap guanine nucleotide exchange factor 4 (Homo sapiens) (Q8WZA2 whole entry, looked up): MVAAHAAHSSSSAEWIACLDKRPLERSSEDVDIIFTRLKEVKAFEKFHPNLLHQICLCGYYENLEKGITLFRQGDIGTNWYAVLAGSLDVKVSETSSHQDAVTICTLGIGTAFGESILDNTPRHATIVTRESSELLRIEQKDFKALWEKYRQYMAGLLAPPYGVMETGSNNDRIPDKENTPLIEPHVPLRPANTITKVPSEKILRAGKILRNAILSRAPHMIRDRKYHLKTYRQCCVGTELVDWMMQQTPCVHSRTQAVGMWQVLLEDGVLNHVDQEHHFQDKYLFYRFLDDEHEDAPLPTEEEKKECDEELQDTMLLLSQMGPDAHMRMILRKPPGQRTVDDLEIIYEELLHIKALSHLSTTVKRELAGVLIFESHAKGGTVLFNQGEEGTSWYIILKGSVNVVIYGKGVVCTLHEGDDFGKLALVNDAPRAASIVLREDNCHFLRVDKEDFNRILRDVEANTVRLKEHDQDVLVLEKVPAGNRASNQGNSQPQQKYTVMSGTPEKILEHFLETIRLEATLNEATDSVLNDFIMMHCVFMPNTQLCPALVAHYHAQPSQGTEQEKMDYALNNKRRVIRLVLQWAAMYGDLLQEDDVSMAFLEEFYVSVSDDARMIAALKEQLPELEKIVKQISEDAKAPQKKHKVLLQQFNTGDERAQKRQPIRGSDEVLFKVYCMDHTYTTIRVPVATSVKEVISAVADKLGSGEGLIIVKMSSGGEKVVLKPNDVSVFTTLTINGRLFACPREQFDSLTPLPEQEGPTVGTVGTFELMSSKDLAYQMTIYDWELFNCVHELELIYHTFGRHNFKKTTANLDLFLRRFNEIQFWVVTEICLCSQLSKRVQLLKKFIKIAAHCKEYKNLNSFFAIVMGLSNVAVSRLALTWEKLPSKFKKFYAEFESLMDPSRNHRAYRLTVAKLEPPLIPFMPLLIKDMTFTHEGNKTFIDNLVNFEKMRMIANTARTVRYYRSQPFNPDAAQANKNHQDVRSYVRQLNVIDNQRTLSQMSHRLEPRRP

[4] = biological target: Rap guanine nucleotide exchange factor 4 (Homo sapiens) (UniProt Q8WZA2); test: Confirmatory qHTS for antagonist of cAMP-regulated guanine nucleotide exchange factor 4 (EPAC2) (AID 1645885); also: nearly all actives have a fitted effect of over 25% in size; also: potency is read from the fitted curve at half-maximal effect
[5] = biological target: Rap guanine nucleotide exchange factor 3 (Homo sapiens) (UniProt O95398); test: Counterscreen qHTS for antagonist of cAMP-regulated guanine nucleotide exchange factor 3 (EPAC1) (AID 1645888)
Method in brief: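 Rap1B–BODIPY-GDP (250 nM) with 50 uM GDP; compounds pin-transferred to 9.74 nM–152 uM final (activator) or from 7.32 nM upwards (inhibitor). Fluorescence Ex/Em 480/540 nm read at 5 and 30 min, then after adding cAMP or buffer, at room temperature.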

| Compound | Potency [1] | Potency [2] | Potency [3] | Potency [4] | activation [3] | activity change, negative = inhibition [5] | Potency [5] |
| --- | --- | --- | --- | --- | --- | --- | --- |
| COc1ccc(N2CCN(C3CCCCC3NS(=O)(=O)c3ccccc3)CC2)cc1 (centres undefined) | inactive | inactive | inactive | 16.9 µM (active) | – | – | – |
| CCCCCCc1ccc(N2C[C@H](Cc3ccccc3)[C@@H](CC(=O)Nc3ccccc3)C2=O)cc1 | inactive | inactive | inactive | inactive | – | – | – |
| CCOC(=O)C1CCCN(c2cc(=O)n(C3CCCCC3)c(=O)[nH]2)C1 (centres undefined) | inactive | inactive | inactive | inactive | – | – | – |
| CCCCN(Cc1ccc(C(=O)N[C@H](C(=O)O)C(C)C)cc1)C(=O)C(c1ccccc1)c1ccccc1 | inactive | inactive | – | inactive | 8.93% [at 17.1 µM, percent relative to cAMP agonist control] | – | – |
| CC(=O)c1ccc(NC(=O)CC2Nc3cccc4cccc(c34)NC2=O)cc1 (centres undefined) | 75.7 µM (active) | inactive | inactive | inactive | – | – | – |
| COc1ccc(C(C[N+](=O)[O-])c2c(C)cc3ccccn23)c(OC)c1 (centres undefined) | inactive | inactive | – | inactive | 7.09% [at 17.1 µM, percent relative to cAMP agonist control] | – | – |
| COc1cccc(-c2nc3cc(SC)ccc3cc2CN(C(=O)c2csc(C)n2)C2CC2)c1 | inactive | inactive | inactive | 11.1 µM (active) | – | – | – |
| Cn1c(O)c(N=NC(=O)c2ccccc2O)c2ccccc21 | 53.6 µM (active) | inactive | inactive | inactive | – | – | – |
| Cc1cc(N(C)C)cc(C)c1/C=C/c1ccnc2ccccc12 | inactive | inactive | inactive | 13.9 µM (active) | – | – | – |
| Cc1nc2ccccc2c(=O)n1/N=C/c1ccccc1O | 35.5 µM (active) | inactive | – | inactive | 1.94% [at 17.1 µM, percent relative to cAMP agonist control] | – | – |
| CN(C)c1ccc(/C=C/c2ccnc3ccc(F)cc23)cc1 | inactive | inactive | inactive | inactive | – | – | – |
| Cc1ccc(Cl)c2sc(N3CCN(C(=O)c4ccco4)CC3)nc12 | inactive | inactive | – | inactive | 3.67% [at 17.1 µM, percent relative to cAMP agonist control] | -12.9% [at 30.8 µM] | – |
| O=C(/C=C/c1ccccc1)c1cc(Br)ccc(=O)c1O | 12 µM (active) | inactive | inactive | inactive | – | – | inactive |
| O=c1nc2s/c(=C\c3ccc(-c4ccccc4[N+](=O)[O-])o3)c(=O)n2nc1-c1ccccc1 | 12 µM (active) | inactive | inactive | inactive | – | – | inactive |
| Cc1c(C(=O)N2c3ccccc3CC2C)oc2ccccc12 (centres undefined) | inactive | inactive | inactive | inactive | – | – | inactive |
| COc1cc(NS(=O)(=O)c2ccc(NC(=O)/C(=C/c3ccccc3Cl)NC(=O)c3ccccc3)cc2)nc(OC)n1 | 84.9 µM (active) | inactive | inactive | inactive | – | – | inactive |
| Cc1ccc2nc(NC(=O)CSc3nc(=O)n(CCCN(C)C)c4c3CCC4)sc2c1 | inactive | inactive | – | inactive | 2.81% [at 17.1 µM, percent relative to cAMP agonist control] | -5.22% [at 30.8 µM] | – |

| Compound | Potency [1] | Potency [2] | Potency [3] | Potency [4] | activation [3] | activity change, negative = inhibition [5] | Potency [5] |
| --- | --- | --- | --- | --- | --- | --- | --- |
| O=C(O)CCn1cc(/C=C2\NC(=S)N(c3ccccc3)C2=O)c(-c2ccc(Br)cc2)n1 | inactive | inactive | inactive | inactive | – | – | inactive |
| CCOC(=O)C1CCN(C(c2cc(OC)c(OC)c(OC)c2)c2sc3nc(C)nn3c2O)CC1 (centres undefined) | inactive | inactive | – | inactive | 3.51% [at 17.1 µM, percent relative to cAMP agonist control] | -38.9% [at 30.8 µM] | – |
| C=CCOc1ccc(C=NNc2ccc(S(=O)(=O)Nc3ccccc3C(=O)O)cc2[N+](=O)[O-])cc1OC | 7.57 µM (active) | inactive | inactive | inactive | – | – | inactive |
| O=C(COC(=O)c1nc(Cl)ccc1Cl)c1ccccc1Cl | inactive | inactive | inactive | inactive | – | – | inactive |
| COC(=O)c1ccc(/C=C2\CCn3c2nc2cc(C(=O)O)ccc2c3=O)cc1 | inactive | inactive | inactive | inactive | – | – | inactive |
| Cc1ccc2nc3sc(C(=O)N4CCCc5ccccc54)c(N)c3cc2c1 | inactive | inactive | – | inactive | 4.98% [at 17.1 µM, percent relative to cAMP agonist control] | -0.0356% [at 30.8 µM] | – |
| COc1cc(Nc2nc(SCc3cccc(Cl)c3)nc3ccccc23)cc(OC)c1 | inactive | inactive | inactive | 0.151 µM (active) | – | – | inactive |
| Cc1ccc(Cl)c2c1N[C@@H](c1ccc(C(=O)O)cc1)[C@H]1CC=C[C@@H]21 | 84.9 µM (active) | inactive | inactive | inactive | – | – | inactive |
| O=C(NCc1ccccc1)c1ccc2nc(-c3ccco3)c(-c3ccco3)nc2c1 | 16.9 µM (active) | inactive | inactive | inactive | – | – | inactive |
| COc1cc(S(=O)(=O)Nc2ccccc2C)ccc1Cl | inactive | inactive | inactive | inactive | – | – | inactive |
| Cc1ccc(C)c(-n2c3nc(=O)[nH]c(=O)c-3cc3cc([N+](=O)[O-])ccc32)c1 | 47.8 µM (active) | inactive | inactive | inactive | – | – | inactive |
| CN1OC[C@@H]2CN(S(=O)(=O)c3cc(Cl)cc(Cl)c3)[C@H](c3ccc(-c4ccc(C#N)cc4)cc3)C[C@@H]21 | inactive | inactive | inactive | inactive | – | – | inactive |
| C=CCOc1ccc(/C=C2\SC(=S)N(C(C(=O)O)c3ccccc3)C2=O)cc1 (centres undefined) | 31.6 µM (active) | inactive | – | inactive | 3.84% [at 17.1 µM, percent relative to cAMP agonist control] | -23.9% [at 30.8 µM] | – |
| O=[N+]([O-])c1cc2ccccc2c(O)c1O | 31.6 µM (active) | inactive | – | inactive | 8.01% [at 17.1 µM, percent relative to cAMP agonist control] | 9.83% [at 30.8 µM] | – |
| CCCCCCNC(=O)c1cc(-c2ccco2)nc2ccccc12 | 22.4 µM (active) | inactive | – | inactive | 3.51% [at 17.1 µM, percent relative to cAMP agonist control] | -13.3% [at 30.8 µM] | – |
| COc1ccc(C2=NN(c3nc4ccccc4s3)C(=O)C2)cc1 | 75.7 µM (active) | inactive | inactive | inactive | – | – | inactive |
| O=c1[nH]c(Nc2ccccc2)cc2ccccc12 | 37.9 µM (active) | inactive | inactive | inactive | – | – | inactive |
